Our source for the composite z-score, z-score and composite Z-score values is PubChem BioAssay.

Activity calls are given as the source filed them.

For experiment [1], the system named is Human papillomavirus type 1a protein E7 (residues 44-93). As to the kind of experiment: HPV1a E7 fragment binders on microarrays, primary screen, biochemical, small-molecule microarray, residues 44-93, 635 nm fluorescence (AID 1108).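 Also: E7 fragment applied at 1 µg/mL in TBST for 1 h at 4 C; score combines spot fluorescence with its signal to noise ratio.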 The settings on record: small-molecule microarray binding, fluorescence 635 nm; higher = more signal.
The nature of experiment [2]: modulators of HCV replicon luciferase signal, primary screen, HCV replication inhibitor project, Huh7 cells, luciferase reporter (AID 1109).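 Also: huh7 hepatoma cells harbouring a luciferase neomycin HCV replicon reporter; luciferase luminescence as measure of HCV replicon replication; test concentration not given here.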 The settings on record: 48 h, higher = more signal.
Experiment [3] addresses Left-right determination factor 2 (Homo sapiens) (UniProt O00292). The experiment is described as follows: LEFTY2 binders on small-molecule microarrays, primary screen, biochemical, small-molecule microarray, 635 nm fluorescence scan (AID 1110). Conditions: LEFTY2 binding, higher = more signal.
Experiment [4] deals with Calmodulin-1 (Homo sapiens) (UniProt P0DP23). The experiment is described as follows: CALM1 binders on microarrays, EGTA buffer, profiling panel, biochemical, small-molecule microarray, Cy5-labelled CALM1 (AID 1111).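 Also: labelled calmodulin applied in Tris saline Tween buffer holding calcium plus EGTA and DTT.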 The settings on record: Cy5-CALM1 binding fluorescence, higher = more signal.
For experiment [5] the target is unchanged. The experiment is described as follows: calcium-bound CALM1 binders on microarrays, profiling panel, artefact control for SMM control-protein annotation, biochemical, small-molecule microarray, Cy5-labelled CALM1, plus calcium (AID 1112).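 Also: score merges spot fluorescence with signal to noise from triplicate slides.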 Conditions: Cy5-CALM1 binding fluorescence, higher = more signal.
The nature of experiment [6]: small-molecule microarray binders of probe aWnt5a, primary screen, biochemical, biotinylated probe, 635/667 nm fluorescence (AID 1113).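 Also: score merges 667 nm fluorescence intensity with signal-to-noise per printed feature.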 Conditions: higher = more signal.
A short description of experiment [7]: small-molecule microarray binders of probe aShh, primary screen, biochemical, biotinylated probe, 635/667 nm fluorescence (AID 1114).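 Also: probe is biotin-labelled aShh protein from a stem cell growth factor screen; measures binding of labelled protein to compounds printed on the slide; score merges feature fluorescence at 667 nm with signal-to-noise.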 Conditions: higher = more signal.
The nature of experiment [8]: small-molecule microarray binders of probe aNog, primary screen, biochemical, biotinylated probe, 635/667 nm fluorescence (AID 1115).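 Also: probe is biotinylated aNog protein used at 0.15 µg/mL for 1 h at 4 C; z-score combines 667 nm fluorescence of each spot with its signal to noise.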 The settings on record: higher = more signal.
Experiment [9] deals with Torsin-1A-interacting protein 1 (Homo sapiens) (UniProt Q5JTV8). As to the kind of experiment: LAP1 binders from COS7 cell lysate, primary screen, small-molecule microarray, 635/667 nm fluorescence (AID 1116). Conditions: COS7-hLAP1 lysate binding, 635 nm fluorescence, higher = more signal.
Sequence of Torsin-1A-interacting protein 1 (Homo sapiens) (Q5JTV8 whole entry, looked up): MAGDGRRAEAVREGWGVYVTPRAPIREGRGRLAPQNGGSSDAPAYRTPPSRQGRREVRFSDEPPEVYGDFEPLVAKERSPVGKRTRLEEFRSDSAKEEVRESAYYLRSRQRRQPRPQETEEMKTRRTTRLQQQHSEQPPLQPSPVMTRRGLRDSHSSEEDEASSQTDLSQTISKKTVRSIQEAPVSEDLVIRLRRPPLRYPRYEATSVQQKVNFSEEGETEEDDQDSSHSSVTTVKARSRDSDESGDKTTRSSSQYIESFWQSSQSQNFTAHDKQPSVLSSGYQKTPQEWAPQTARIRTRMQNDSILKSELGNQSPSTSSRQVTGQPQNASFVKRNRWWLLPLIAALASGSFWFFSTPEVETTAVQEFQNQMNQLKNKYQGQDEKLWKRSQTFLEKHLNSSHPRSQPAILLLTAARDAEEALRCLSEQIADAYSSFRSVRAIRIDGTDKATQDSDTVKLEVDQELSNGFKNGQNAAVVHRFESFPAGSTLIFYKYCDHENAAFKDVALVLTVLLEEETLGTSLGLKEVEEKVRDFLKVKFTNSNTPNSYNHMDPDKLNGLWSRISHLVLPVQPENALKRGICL
The target in experiment [10] is Alpha-bungarotoxin (Bungarus multicinctus) (UniProt P60615). As to the kind of experiment: alpha-bungarotoxin binders on microarray, profiling panel, artefact control for SMM control protein annotation, biochemical, small-molecule microarray, Alexa647 label, 635/667 nm fluorescence (AID 1117). The settings on record: alpha-BTX-A647 binding fluorescence, higher = more signal.
Sequence of Alpha-bungarotoxin (Bungarus multicinctus) (P60615 whole entry, looked up): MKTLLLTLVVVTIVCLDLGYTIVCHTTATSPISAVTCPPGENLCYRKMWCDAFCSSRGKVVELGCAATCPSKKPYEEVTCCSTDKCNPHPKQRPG

Experiment [11] concerns the target Albumin (Bos taurus) (UniProt P02769). The experiment is described as follows: bovine serum albumin binders on microarray, profiling panel, artefact control for SMM control protein annotation, biochemical, small-molecule microarray, Alexa647 label, 635/667 nm fluorescence (AID 1118).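 Also: score merges 667 nm emission intensity and signal-to-noise per printed compound spot.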 Conditions: BSA-A647 binding, fluorescence 635 nm, higher = more signal.
Experiment [12] in a line: small-molecule microarray binders of probe aXIP, primary screen, biochemical, NeuroSMM set, 635/667 nm fluorescence (AID 1119).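 Also: probe is the protein aXip251-270 applied at 1 µg/mL to compound-printed slides; binding of probe to printed compounds measured as 667 nm fluorescence plus signal to noise.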 Conditions: higher = more signal, called active from +8 up or from −8 down.
Experiment [13] is described as follows: small-molecule binders of probe aNOTCH3, primary screen, biochemical, small-molecule microarray, 635/667 nm fluorescence (AID 1120).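 Also: probe is a biotin-tagged antibody raised against NOTCH3 rather than NOTCH3 protein; score merges spot fluorescence near 667 nm with spot signal to noise.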 Conditions: higher = more signal.
Experiment [14] in a line: small-molecule binders of probe aNOTCH2, primary screen, biochemical, small-molecule microarray, 635/667 nm fluorescence (AID 1121).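 Also: score merges feature fluorescence read at 667 nm with its signal to noise.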 The settings on record: higher = more signal.
The target of experiment [15] is Carbonic anhydrase 2 (Homo sapiens) (UniProt P00918). As to the kind of experiment: CAII small-molecule binders, profiling panel, biochemical, small-molecule microarray, Alexa647-labelled CAII (AID 1122). Conditions: CAII-A647 binding fluorescence, higher = more signal.
Experiment [16] in a line: COS7 lysate on small-molecule microarray, probe aHis, 635 nm (AID 1123).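 Also: z-score combines 667nm fluorescence intensity with signal-to-noise per printed compound spot.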 The settings on record: COS7 cell lysate, fluorescence, higher = more signal.
The nature of experiment [17]: compound binding in COS7 lysate, probe aLAP1, primary screen, cell lysate, small-molecule microarray (AID 1124).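 Also: lysate comes from COS7 cells expressing LAP1 and is applied at 0.3 µg/mL; score merges spot fluorescence near 667 nm with signal-to-noise over triplicate slides.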 The settings on record: probe aLAP1, fluorescence, higher = more signal.
Experiment [18] concerns Sam68 (KHDRBS1). The experiment is described as follows: Sam68 small-molecule binders, primary screen, biochemical, small-molecule microarray, 635 nm fluorescence (AID 1125).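 Also: score merges 667 nm channel intensity with signal to noise over triplicate slides.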 Conditions: small-molecule microarray binding, higher = more signal.
Experiment [19] relates to Chordin-like protein 2 (CHRDL2). The experiment is described as follows: CHRDL2 small-molecule binders, primary screen, biochemical, small-molecule microarray, 635 nm fluorescence (AID 1126).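 Also: printed compound slides probed with Chrdl2 protein at 4 µg/mL for 1 h at 4 C; score merges 667 nm emission intensity with signal to noise over three replicate slides.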 Conditions: small-molecule microarray binding, fluorescence 635 nm; higher = more signal.
Experiment [20] deals with Concanavalin-A (Canavalia ensiformis) (UniProt P02866). As to the kind of experiment: ConA small-molecule binders, primary screen, artefact control for SMM control protein annotation, biochemical, small-molecule microarray, Alexa647 label, 635 nm (AID 1127).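 Also: z combines 667 nm emission intensity with signal-to-noise across three replicate slides.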 The settings on record: ConA-A647 binding fluorescence, higher = more signal.
Sequence of Concanavalin-A (Canavalia ensiformis) (P02866 whole entry, looked up): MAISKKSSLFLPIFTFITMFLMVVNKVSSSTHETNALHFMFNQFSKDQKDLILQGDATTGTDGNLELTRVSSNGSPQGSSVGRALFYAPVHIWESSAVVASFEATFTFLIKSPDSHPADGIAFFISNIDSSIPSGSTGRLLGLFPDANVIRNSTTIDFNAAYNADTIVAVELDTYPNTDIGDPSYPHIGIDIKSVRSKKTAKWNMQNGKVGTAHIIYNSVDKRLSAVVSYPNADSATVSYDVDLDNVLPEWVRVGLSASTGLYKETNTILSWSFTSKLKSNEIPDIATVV

Sequence of Albumin (Bos taurus) (P02769 whole entry, looked up): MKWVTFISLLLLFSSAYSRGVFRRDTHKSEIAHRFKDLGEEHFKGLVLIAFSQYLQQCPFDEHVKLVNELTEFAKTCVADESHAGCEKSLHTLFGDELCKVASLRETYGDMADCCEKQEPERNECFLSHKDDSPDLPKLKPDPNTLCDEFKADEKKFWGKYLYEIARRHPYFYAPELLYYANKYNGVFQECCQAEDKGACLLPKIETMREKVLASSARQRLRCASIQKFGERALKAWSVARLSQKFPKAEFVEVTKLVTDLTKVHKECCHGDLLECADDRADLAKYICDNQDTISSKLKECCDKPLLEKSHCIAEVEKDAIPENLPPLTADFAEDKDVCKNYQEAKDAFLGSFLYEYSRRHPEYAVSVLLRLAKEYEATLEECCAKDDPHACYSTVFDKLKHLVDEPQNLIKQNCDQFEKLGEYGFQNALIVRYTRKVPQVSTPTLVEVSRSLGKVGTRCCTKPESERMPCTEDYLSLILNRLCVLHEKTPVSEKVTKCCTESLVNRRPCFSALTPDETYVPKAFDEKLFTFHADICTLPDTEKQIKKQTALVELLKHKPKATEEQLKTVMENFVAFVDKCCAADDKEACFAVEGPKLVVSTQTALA
Sequence of Left-right determination factor 2 (Homo sapiens) (O00292 whole entry, looked up): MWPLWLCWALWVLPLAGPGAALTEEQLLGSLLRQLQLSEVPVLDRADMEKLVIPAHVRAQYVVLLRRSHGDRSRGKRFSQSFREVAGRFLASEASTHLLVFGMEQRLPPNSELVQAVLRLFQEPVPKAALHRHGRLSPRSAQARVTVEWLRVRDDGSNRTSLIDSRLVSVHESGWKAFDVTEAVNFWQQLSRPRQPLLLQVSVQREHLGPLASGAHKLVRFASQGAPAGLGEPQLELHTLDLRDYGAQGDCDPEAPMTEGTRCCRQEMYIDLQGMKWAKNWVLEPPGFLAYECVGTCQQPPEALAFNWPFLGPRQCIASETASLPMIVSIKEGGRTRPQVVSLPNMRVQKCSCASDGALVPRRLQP

Regarding `C[C@@]1([C@@H](NC(=O)c2cccs2)c2ccc(-c3ccccc3)cc2)C[C@H]1C1CCCCC1`, the composite z-score in [1] is -0.309; in experiment [3] it was -0.919; in [4] it was 0.645; in experiment [5], 0.111; in [6], -0.302; in experiment [7], -0.478. Further, the composite z-score in [8] was 0.356; in [9], 0.0643; in [10] it was -0.344; in experiment [11], 0.0881; in experiment [13], -0.0027; in [14], -0.343. For the same compound, the composite z-score was 0.786 in experiment [15]; 3.02 in experiment [16]; -0.165 in experiment [17]; -0.307 in [18]; -0.237 in experiment [19]; -0.419 in [20]. Also, the z-score in experiment [2] is -1.47. In addition, in [12], the composite Z-score is 0.0169 (inactive).

With `Cc1ccccc1C(O)C1C=CC2C(=O)N(Cc3ccccc3)C(=O)C2N1n1cnnc1` (stereo not given), the composite z-score is 1.29 in experiment [1]; -0.305 in experiment [3]; 0.0712 in experiment [4]; -0.535 in experiment [5]; 0.0388 in experiment [6]; 0.108 in [7]. For the same compound, the composite z-score in experiment [8] is 0.2; in experiment [9] it was 0.542; in experiment [10], 0.611; in experiment [11], 0.756; in experiment [13], 0.159; in [14] it was -0.137. Besides, the composite z-score in experiment [15] is 0.71; in experiment [16], 0.774; in experiment [17], -0.0065; in [18], 1.01; in experiment [19], -0.317; in experiment [20] it was 0.71. For the same compound, the z-score in experiment [2] was -0.364. Moreover, the composite Z-score in experiment [12] is 0.358 (inactive).

As for `C=CCNC(=O)[C@H]1[C@@H]2C(=O)O[C@@H](c3ccccc3)[C@@H](c3ccccc3)N2[C@@H](c2ccc(O)cc2)[C@]12C(=O)N(C(=O)OCCOC)c1ccc(C#CC3(O)CCCCCC3)cc12`, the composite z-score in experiment [1] was 0.739; in [3], -0.326; in experiment [4], 0.487; in experiment [5], 0.205; in experiment [6], -0.0445; in experiment [7] it was 0.0469. The composite z-score was 0.268 in experiment [8]; 1.16 in experiment [9]; 1.2 in [10]; 0.624 in experiment [11]; 0.207 in experiment [13]; -0.0519 in experiment [14]. In addition, the composite z-score was 0.39 in experiment [15]; 1.08 in [16]; -0.0714 in experiment [17]; 1.23 in [18]; -0.233 in experiment [19]; 0.915 in [20]. In experiment [2], this compound showed a z-score of -0.302. In experiment [12], the composite Z-score is 0.282 (inactive).

With `C[N+](C)(C)CCCCNC(=O)[C@H]1C[C@H]2C(=O)NCC(=O)N2[C@H]1c1ccc(O)cc1`, the composite z-score was 0.0571 in [1]; 0.794 in experiment [3]; -1.08 in experiment [4]; -0.966 in experiment [5]; -0.103 in experiment [6]; -0.291 in experiment [7]. Besides, the composite z-score in experiment [8] was -0.0037; in experiment [9], 0.721; in experiment [10], 0.832; in [11], -1.48; in [13] it was 0.175; in experiment [14], -0.0457. Further, the composite z-score worked out at 0.568 in [15]; 1.56 in experiment [16]; 1.01 in [17]; 0.852 in experiment [18]; 1.39 in experiment [19]; 1.14 in experiment [20]. The compound also gave a z-score in experiment [2] of -0.463. For the same compound, the composite Z-score in experiment [12] was 0.586 (inactive).

In the case of `Cc1ccc(C(C)CC(O)C2C=CC3C(=O)N(Cc4ccccc4)C(=O)C3N2n2cnnc2)o1` (stereo not given), the composite z-score in [1] was 1.22; in [3] it was -0.304; in [4], 0.455; in experiment [5], 0.0454; in [6], 0.688; in experiment [7], 0.765. The composite z-score in [8] was 2.12; in [9], 0.342; in [10], 0.279; in experiment [11], 1.03; in experiment [13] it was 1.3; in experiment [14], 0.654. In addition, the composite z-score in experiment [15] is 0.461; in experiment [16] it was 1.7; in experiment [17], 0.704; in experiment [18] it was 1.12; in experiment [19], -0.377; in [20] it was 1.17. This compound had a z-score in experiment [2] of 0.236. Moreover, the composite Z-score in [12] is 0.391 (inactive).

Take `CO[C@H]1O[C@H](CO)[C@@H](OC(=O)c2ccc(Br)cc2)[C@@H]2OC(=O)[C@H](Cc3cccc(Br)c3)C/C=C/C[C@@H](Cc3cccc(Br)c3)C(=O)O[C@@H]12`: the composite z-score in experiment [1] was 0.549; in experiment [3] it was 0.985; in experiment [4], 0.622; in experiment [5] it was 0.0872; in [6], -0.113; in [7], 0.317. Also, the composite z-score in experiment [8] was -0.172; in experiment [9] it was 0.323; in experiment [10] it was 0.867; in [11], 0.695; in experiment [13], 0.119; in [14] it was -0.0486. Further, the composite z-score in experiment [15] was found to be 0.439; in experiment [16] it was 0.806; in experiment [17], 0.72; in [18], 1.18; in experiment [19], 0.511; in experiment [20], 0.583. The same compound registered a z-score in [2] of -2.15. The composite Z-score in [12] is 0.528 (inactive).
